In PubChem BioAssay AID2069 (Sanford-Burnham Center for Chemical Genomics, 2009) one finds inhibition data, which are given here for 95 compounds.

Structures are written as SMILES. Screen size: about 1,200 compounds; about 210 (18%) were called active. Only a sample is shown. A number with no mark means an inactive call. Cut-off read from the data, not from the text of the source: active = inhibition above about 30%; inactive = the rest.

A short description of this experiment: HTRF signal interference by compounds, confirmation, artefact control for SUMOylation inhibitor project, biochemical, uHTS (AID 2069). The following applies: HTRF interference counterscreen, fluorescence, at 35 µM, hits give high values. On the technique in general: Time-resolved FRET reads energy transfer from a long-lived donor to a nearby acceptor.
Regarding `N=c1c2cn[nH]c2nc(SCC(=O)c2ccc(Br)cc2)n1-c1ccc(Br)cc1`, the inhibition was 0.5%.
The value for `CC1N(C)c2cccc3cccc(c23)N1C` was -9.25%.
For `O=C(Nc1ccccc1)c1ccccc1CCc1ccccc1` the value was 2.45%; for `O=[N+]([O-])c1ccc(O)c(C=Nc2cccc3ncccc23)c1`, 4.3%; for `C/C(=N\NC(=O)c1cc(O)ccc1O)c1cccc(NC(=O)c2ccc(Cl)cc2)c1`, -7.9%.
The value for `COc1ccc2oc(=O)c(/C(C)=N/NC(=O)c3ccncc3)cc2c1` was 18.8%; that for `COc1ccc2c(c1)c(=O)oc1c(C)c(OCc3ccc(C(=O)O)cc3)ccc12` was 31.4% (active).
Turning to `CCc1c(C)c2cc(Cl)c(O)c(CN(C)C)c2oc1=O`, the inhibition is 37.2% (active).
For `Nc1ccc2nn(-c3cccc4ccccc34)nc2c1` the value was 64.5% (active).
For `CNS(=O)(=O)c1ccc2nc(NC(=O)/C=C/c3ccco3)sc2c1`, the inhibition is 25.6%.
`Cc1nc2ccc(NC(=O)NCc3ccco3)cc2s1`: the inhibition was 31.5% (active).
`O=C(COC(=O)c1cc(-c2cccs2)nc2ccccc12)NCc1ccco1`: the inhibition is 16.3%.
With `Cc1cc(C)cc(NC(=S)Nc2cccc3cnccc23)c1`, the inhibition is -5.7%.
For `N#CC(c1nc2ccccc2nc1N1CCCC1)S(=O)(=O)c1ccccc1` (stereo not given) the value was 1.75%.
For `CN1CCCc2cc3c(C(F)(F)F)cc(=O)oc3nc21`, the inhibition is 57.5% (active).
The value for `Oc1cccc(C=NCc2ccccc2)c1O` was -0.8%; that for `O=C1/C(=N\S(=O)(=O)c2cccs2)C([n+]2cccc(Cc3ccccc3)c2)=C([O-])c2ccccc21` was 22%.
For `O=C(Nc1ccc2oc(-c3ccc4ccccc4c3)nc2c1)c1ccc2c(c1)OCCO2` the value was 8.15%.
The value for `O=C1NC(=Nc2ccc3ccccc3c2)S/C1=C/c1ccco1` was 9.5%; that for `O=C(Cn1c2ccccc2c(=O)c2ccccc21)N/N=C/c1cc([N+](=O)[O-])ccc1N1CCCCCC1` was 10.9%.
Turning to `O=c1c(-c2c(O)cc(O)c3c(=O)cc(-c4ccc(O)cc4)oc23)c(-c2ccc(O)cc2)oc2cc(O)cc(O)c12`, the inhibition is 35.6% (active).
For `N#Cc1c(N2CCN(c3ccc(F)cc3)CC2)nc(N)c2c(N)nc3c(c12)CC(=O)N3C1CC1`, the inhibition is 16.5%.
For `Oc1ccc2ccccc2c1C=Nc1ccc(Cl)cn1` the value was 37.1% (active); for `O=C(NC1(O)C(=O)c2ccccc2C1=O)c1ccc(C(F)(F)F)cc1`, 56.5% (active); for `O=C1C(C2=NC(c3ccccn3)C3C(=O)N(c4ccc(Cl)cc4Cl)C(=O)C23)=C(O)c2ccccc21` (stereo not given), 2.95%.
For `CC1=C(C#N)C(=O)NC(=O)/C1=C\c1ccc(-c2cc(C)c(C)cc2[N+](=O)[O-])o1` the value was 9.4%; for `Cc1c(CC(=O)O)c(=O)oc2c(C)c(OCc3ccc(F)cc3Cl)ccc12`, -7.8%; for `Cc1cc2c(NC(=O)Nc3ccc(C(C)(C)C)cc3)cccc2nn1`, 18.8%.
The value for `C=CCn1c(NC(=O)c2ccc(Br)o2)c(S(=O)(=O)c2ccccc2)c2nc3ccccc3nc21` was 8.1%; that for `Cc1c(NC(=S)N/N=C/c2cc([N+](=O)[O-])ccc2O)c(=O)n(-c2ccccc2)n1C` was 11.2%; that for `COc1ccccc1/C=N/Nc1cc(N(C)C)nc(N(C)C)n1` was 11.9%.
As for `COc1ccc(C(c2c(C)[nH]n(-c3ccccc3)c2=O)c2c(C)[nH]n(-c3ccccc3)c2=O)cc1OC`, the inhibition was 13.3%.
Take `O=C1NNC(c2ccccc2)=N/C1=C\c1ccccc1Cl`: the inhibition was -7.9%.
For `Cc1cc(C(=O)N/N=C/c2ccc(-c3ccc(C)c(Cl)c3)o2)n[nH]1` the value was 4.9%.
For `CCC(C)n1c(NC(=O)c2ccccc2)c(C#N)c2nc3ccccc3nc21` (stereo not given) the value was 11.8%.
For `COc1ccc(-c2ccnc3nc(/N=C/N(C)C)nn23)cc1` the value was 44.7% (active); for `CCN(CC)S(=O)(=O)c1ccc(O)c(NC(=O)c2cc(-c3cc(OC)c(OC)c(OC)c3)nc3ccccc23)c1`, 16.9%.
For the compound `Cc1cnc(C(=O)OCC(=O)c2ccc(F)cc2)cn1`, the inhibition is -5.75%.
For `COc1cc2c(C#N)c(N3CCN(c4ccccc4OC)CC3)nc(N)c2c(N)n1` the value was 16.6%.
The value for `COc1ccc(-c2nc3c(c(SCC(=O)Nc4cccc(O)c4)n2)Cc2c(CO)cnc(C)c2O3)cc1` was -1.05%.
The value for `Cc1ccc(C2C(C#N)=C(N)N(c3cccnc3)C3=C2C(=O)CCC3)s1` (stereo not given) was 10.7%; that for `C[n+]1cccc2c(Br)ccc([O-])c21` was -20.8%.
`CCCCC(=O)NC(c1ccccc1Cl)c1ccc2cccnc2c1O` (stereo not given): the inhibition is -42.6%.
For `Cc1nn2cc(-c3ccccc3)nc2[nH]c1=O` the value was 62.4% (active); for `COC(=O)Cn1c2ccc(C)cc2c2nc(C)sc21`, 2.05%.
For `O=C(Nc1ccccc1)c1ccc2nc(-c3ccco3)c(-c3ccco3)nc2c1` the value was 22.8%.
The value for `O=c1[nH]c(Nc2ccc(F)cc2)cc2ccccc12` was 29.8%; that for `COc1cc(C2c3c(oc4ccccc4c3=O)C(=O)N2c2nccs2)ccc1O` (stereo not given) was 7.95%.
As for `COCCn1c(N)c(C(=O)OCc2ccccc2)c2nc3ccccc3nc21`, the inhibition was 16%.
The value for `CC(C)N1CCC2(CC1)C(C#N)=C(N)NC(S)=C2C#N` was 33.9% (active); that for `N#Cc1c2ccc(OCC(N)=O)cc2n2ccccc12` was 35.8% (active); that for `CCCCCCCn1c(NC(=O)CC)nc2ccccc21` was 4.3%.
The value for `Cc1ccc(/C=C2/SC(=S)N(c3ccc(S(=O)(=O)Nc4nccs4)cc3)C2=O)cc1` was -9.3%; that for `NS(=O)(=O)c1ccc(NC(=O)c2ccc(-c3ccccc3)cc2)cc1` was -3.1%.
For `O=C(N/N=C/c1ccc(-c2cccc([N+](=O)[O-])c2)o1)c1ccccc1O` the value was 2.3%; for `O=C1C=C(O)CC(c2ccco2)C1` (stereo not given), 5.85%.
Regarding `Cc1ccc(/C=C2\SC(=S)N(/N=C/c3cc([N+](=O)[O-])ccc3O)C2=O)o1`, the inhibition was -7.65%.
On to `O=C1Nc2ccc([N+](=O)[O-])cc2C1=Nc1cccc(CO)c1`, for which the inhibition was 3.75%.
Consider `O=c1c2ccccc2nc(/C=C/c2cccnc2)n1Cc1ccccc1`, for which the inhibition is 30.9% (active).
Turning to `Cc1ccc(-c2[nH]c(-c3ccc(C(=O)O)cc3)nc2-c2ccccc2)cc1`, the inhibition was 43.1% (active).
The value for `C=CCn1c(N)c(C(=O)Nc2ccccc2)c2nc3ccccc3nc21` was 20.9%.
The value for `CN(C)S(=O)(=O)c1cc(NC(=O)CNCc2ccccc2)ccc1Cl` was -6%; that for `Oc1ccc2ccccc2c1C=NCc1cn2ccsc2n1` was 0.1%; that for `Nc1ncnc2c1ncn2C1OC(COP(=O)(O)O)C(O)C1O` (stereo not given) was -7%.
The value for `Nc1c(C(=O)NCc2ccco2)c2nc3ccccc3nc2n1CCc1ccccc1F` was 15.7%; that for `Cc1ccc(C(=O)Nc2nnc(CC(=O)N/N=C/c3ccc(O)c(O)c3)s2)cc1` was -1%.
With `CCOc1cc(/C=N/N=C(\N)c2nonc2N)cc(Br)c1OCc1cccc2ccccc12`, the inhibition is 0.3%.
Consider `COc1ccccc1/C=C/C=N/NC(=O)c1cc(-c2ccco2)[nH]n1`, for which the inhibition is 1.9%.
The value for `O=C(Cc1cc(=O)[nH][nH]1)N/N=C/c1cccc2ccccc12` was -6.95%; that for `Cc1ccc(S(=O)(=O)C(C#N)c2nc3ccccc3nc2N2CC(C)OC(C)C2)cc1C` (stereo not given) was 4.8%.
As to `O=C(CNc1cccc2ccccc12)N/N=C/c1ccccn1`, the inhibition is 17.4%.
The value for `Cn1c(CNc2ccc(O)cc2)nc2ccccc21` was -19.7%; that for `Cc1ccc(NC(=O)Cn2c(=O)oc3cc(S(=O)(=O)N4CCC(C)CC4)ccc32)cc1C` was -3.55%.
As to `Cc1ccccc1N=Cc1cccc(O)c1O`, the inhibition was -6.55%.
For `CC(=O)Nc1ccc(S(=O)(=O)Nc2cccn(Cc3ccc(C)cc3)c2=O)cc1` the value was 1.85%; for `Cc1cc(=O)[nH]c(SCC(=O)c2ccc(O)c(O)c2)n1`, 7.45%; for `O=C(CSc1nnc(-c2ccco2)c(-c2ccco2)n1)c1ccccc1`, 9%.
For `N#Cc1c(N)n(CCOC(=O)c2ccc(Cl)cc2)c2nc3ccccc3nc12` the value was 10.8%.
The value for `COc1ccc(-n2c(N)c(C(=O)NCC3CCCO3)c3nc4ccccc4nc32)c(OC)c1` (stereo not given) was 24.9%; that for `O=c1[nH]c(Nc2ccccc2)cc2ccccc12` was 41% (active).
On to `CC(C)CC(=O)Nc1ccc(C(=O)Cn2nc(C(=O)O)c3ccccc3c2=O)cc1`, for which the inhibition is -7.35%.
For `CCc1ccc2c(c1)c1nc(C)sc1n2CC` the value was 0.45%.
The value for `Oc1ccc(C2Nc3cccc4cccc(c34)N2)c(O)c1` was -3.25%; that for `COc1ccc(-n2nc3cc(C)c(N)c(Br)c3n2)cc1` was -14.3%.
For `O=C(CNc1cccc2ccccc12)c1ccc([N+](=O)[O-])cc1` the value was -2.7%; for `CC(=O)c1sc2nc(-c3ccco3)ccc2c1N`, 48.3% (active); for `CC(=O)c1ccc2c(c1)C1C=CCC1C(C(=O)O)N2` (stereo not given), 70.7% (active).
Turning to `Cc1ccc(Sc2cc(NCCCO)c([N+](=O)[O-])c3nonc23)cc1`, the inhibition was 0.15%.
The value for `O=C1C2C3C=CC(C3)C2C(=O)N1CNc1ccc(O)cc1` (stereo not given) was -8.05%; that for `CCCS(=O)(=O)c1c(S(=O)(=O)CCC)c2c(N)cccn2c1C(=O)c1ccc(Br)cc1` was 6.7%.
The value for `CCOc1ccccc1CNc1ccc(O)cc1` was -10.2%; that for `Cc1ccc(NC(=O)Nc2ccno2)cc1` was 48.2% (active).
Take `Nc1ccc2c(c1)sc1ccccc12`: the inhibition was -9.65%.
For `O=C(Cc1ccccc1Cl)NC1(O)C(=O)c2ccccc2C1=O` the value was -30.6%.
For `O=c1c(-c2ccccc2)coc2c(CN3CCCC3)c(O)ccc12`, the inhibition was 42% (active).

As usually defined, the inhibition is the change of the read-out against control, counted positive when it falls.
